TEAD-YAP inh: TEAD-YAP interaction inhibition, primary screen, TEAD-YAP interaction inhibitor project, luminescence, HEK-TIYL cells | TEAD-Gal4/YAP UAS-luciferase luminescence | inhibition, % at 9.12 µM | 640,000 tested, 1.4% active | AID 1259422, 2018; in the data active means inhibition above about 32%
GPR151 activ: activators of human GPR151, primary screen, cell-based, PathHunter beta-arrestin, luminescence; G-protein coupled receptor 151 (Homo sapiens), Q8TDV0; PathHunter beta-arrestin GPR151 cells; activation, % at 11.2 µM; 650,000 tested, 1% active; in the data active means activation above about 4.9%
Target sequence (Q8TDV0 whole entry, looked up): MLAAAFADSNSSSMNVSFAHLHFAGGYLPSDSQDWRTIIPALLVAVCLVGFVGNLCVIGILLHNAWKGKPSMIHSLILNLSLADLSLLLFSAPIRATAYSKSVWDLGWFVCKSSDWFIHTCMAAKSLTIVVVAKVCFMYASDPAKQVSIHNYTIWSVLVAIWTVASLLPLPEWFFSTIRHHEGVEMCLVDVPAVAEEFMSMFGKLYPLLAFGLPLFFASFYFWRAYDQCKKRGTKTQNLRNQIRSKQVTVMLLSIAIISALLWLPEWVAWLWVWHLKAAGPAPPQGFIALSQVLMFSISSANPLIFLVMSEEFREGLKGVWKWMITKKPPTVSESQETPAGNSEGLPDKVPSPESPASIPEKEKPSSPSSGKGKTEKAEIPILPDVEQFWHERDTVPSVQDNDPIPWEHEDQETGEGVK
MITF primary: MITF inhibitors, primary screen, biochemical, AlphaScreen, human; Microphthalmia-associated transcription factor (Homo sapiens), O75030; AlphaScreen MITF homodimerization, bead proximity signal; inhibition, % at 2.6 µM; 650,000 tested, 0.91% active; in the data active means inhibition above about 50%
FBW7 act: FBW7 E3 ligase activators, primary screen, biochemical, AlphaScreen, human; F-box/WD repeat-containing protein 7 (Homo sapiens), Q969H0; AlphaScreen FBW7–phospho-cyclin E peptide binding, activator screen; normalized activity (activation), % at 26.1 µM; 650,000 tested, 0.13% active; in the data active means normalized activity above about 1.9%;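 further: purified mutant Fbw7 with reduced substrate affinity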
Numbers stand for hits; 0 = inactive. Only some compounds are listed: those with a hit (about 3.5% of all), similar ones and a draw of the others.

SMILES | TEAD-YAP inh | GPR151 activ | MITF primary | FBW7 act
O=c1[nH]ncc(N/N=C\c2ccc([N+](=O)[O-])cc2)c1Cl | 0 | 0 | 0 | 0
COc1cc(NC(=O)c2cccc(-n3cc(NC(=O)Nc4ccccc4)cn3)c2)cc(OC)c1OC | 37 | 0 | 0 | 0
CC1(C)CC(=O)C2=C(C1)N(c1cccc(C(F)(F)F)c1)C(N)=C(C#N)C2c1ccc2c(c1)OCO2 (configuration not stated) | 0 | 0 | 0 | 0
CN(C)Cc1ccc2c3c1c1c(n3CC(=O)N2C)CCCC1 | 0 | 0 | 0 | 0
COc1ccccc1-n1nnc(C(=O)Nc2ccc(C)cc2)c1N | 0 | 0 | 0 | 0
CCN1/C(=C/c2cc[n+](C)cc2)C=Cc2cc(C)ccc21 | 81 | 0 | 0 | 0
CC(NC(=O)Cc1ccc(F)cc1)c1ccccc1 (configuration not stated) | 0 | 0 | 0 | 0
CN1CCN(c2nccnc2-c2ccsc2)CC1 | 0 | 0 | 0 | 0
Cc1c(C(=O)OCCOC(C)C)[nH]c2c1C(=O)CC(c1ccccc1)C2 (configuration not stated) | 48 | 0 | 0 | 0
Cc1ccc(OCc2nn3c(-c4ccc(F)cc4)nnc3s2)cc1 | 0 | 0 | 0 | 0
C=CCn1c(C)cc(C(=O)CSc2nnc(N)s2)c1C | 39 | 0 | 0 | 0
CCCc1ccc(OCC(=O)c2ccc(O)cc2O)cc1 | 85.0 | 0 | 0 | 0
CCOC(=O)c1c(NC(=O)/C=C/C(=O)O)sc2c1CCCCCC2 | 35 | 0 | 0 | 0
Cc1nc(CC(=O)NCC2CCC3(CCN(Cc4ccccn4)CC3)O2)cs1 (configuration not stated) | 0 | 0 | 0 | 0
Clc1cccc(-c2cnc3ccc(NCCc4cccnc4)nn23)c1 | 93.7 | 0 | 0 | 2.0
Oc1c(C(Nc2cccc(Cl)c2)c2ccncc2)ccc2cccnc12 (configuration not stated) | 0 | 0 | 103 | 0
N#CC1=C(N)N(c2ccc(F)cc2)C2=C(C(=O)CCC2)C1c1ccc(F)cc1 (configuration not stated) | 0 | 0 | 0 | 0
Cc1ccccc1NC(=O)c1sc2nc(N)c(C#N)cc2c1N | 0 | 0 | 0 | 0
Cc1cccc(CC(=O)Nc2cnn(-c3cccc(C(=O)N4CCNC(=O)CC4)c3)c2)c1 | 0 | 0 | 0 | 4.3
O=C(c1cnn2c1NC(c1ccco1)CC2C(F)(F)F)N1CCN(Cc2ccccc2)CC1 (configuration not stated) | 45 | 0 | 0 | 0
O=C1CCCN1CCCNc1nc(Nc2ccncc2)nc2c1ncn2-c1ccccc1 | 55 | 0 | 0 | 0
O=C(Nc1ccc(C23CC4CC(CC(C4)C2)C3)cc1)c1cc([N+](=O)[O-])ccc1Cl | 0 | 0 | 0 | 0
O=C(Nc1cccc(O)c1)c1cc(-c2ccc(F)cc2)on1 | 88.5 | 0 | 0 | 0
Cc1ccc2nc(NC(=S)NC(=O)c3ccco3)sc2c1 | 0 | 0 | 0 | 0
CC(=O)N1CCc2cc(C(=O)CN3CCN(c4ccc(Cl)cc4)CC3)ccc21 | 44 | 0 | 0 | 0
SMILES | TEAD-YAP inh | GPR151 activ | MITF primary | FBW7 act
CCCOC(=O)C1=C(C)N(C)C(=O)NC1c1ccccc1Cl (configuration not stated) | 0 | 0 | 0 | 0
COC(=O)c1c(NC(=O)C2CC2)sc2c1CCN(C(C)=O)C2 | 0 | 0 | 0 | 0
COc1ccccc1NC(=O)c1ccc(SCC(=O)N2CCC3(CC2)OCCO3)c([N+](=O)[O-])c1 | 38.0 | 0 | 0 | 0
CCOC(=O)c1c(NC(=O)CN2CCN(CC)C(=O)C2=O)sc2c1CCCC2 | 44 | 0 | 0 | 0
C/C(=N/N1CCN(C)CC1)c1c(C(F)(F)F)[nH]n(-c2nc3ccccc3s2)c1=O | 49 | 0 | 0 | 0
Cc1ccc(Nc2nc(-c3ccncc3)cs2)c(C)c1 | 0 | 0 | 0 | 0
COc1ccc(C2SCCN2S(=O)(=O)c2ccc(NC(C)=O)cc2)cc1OC (configuration not stated) | 0 | 0 | 0 | 1.9
O=C(Cc1ccccc1)NC(c1ccccc1)c1ccc2cccnc2c1O (configuration not stated) | 58 | 0 | 0 | 0
COC(=O)c1c(N)sc(C(=O)NCCc2ccccc2)c1C | 73 | 0 | 0 | 0
COc1cc(NC(=O)c2ccc(-c3ccc(N4CCN(C)CC4)cc3)s2)cc(OC)c1OC | 62 | 0 | 0 | 0
Oc1c(C(Nc2ccccn2)c2ccc(C(F)(F)F)cc2)ccc2cccnc12 (configuration not stated) | 46 | 0 | 0 | 0
Oc1ccc(/C=C/c2nc3ccccc3s2)cc1 | 73 | 0 | 0 | 0
COc1ccc(CCNC(=O)C(=O)NCCC(C)C)cc1OC | 0 | 0 | 0 | 0
Cc1c(NC(=O)CCC(=O)NCCO)c(=O)n(-c2ccccc2)n1C | 0 | 0 | 0 | 0
O=S(=O)(Cc1ccccc1)N1CCC(Cc2ccccc2)CC1 | 0 | 0 | 0 | 0
COc1ccc(/C=C2\C=C(c3ccccc3)N(c3ccccc3)C2=O)cc1 | 0 | 0 | 0 | 0
O=C1NC2(CCN(C(=O)C3(c4ccccc4)CC3)CC2)Nc2ccccc21 | 0 | 0 | 0 | 0
O=C(O)c1cc2c3c(c1)C1C=CCC1C(c1ccc(Cl)cc1)N3CC1CC=CC21 (configuration not stated) | 0 | 0 | 88 | 0
CCN1/C(=C/c2cccc[n+]2C)C=Cc2ccccc21 | 75 | 0 | 0 | 0
O=C(NCc1cccc(C(F)(F)F)c1)c1ccc2nc(Nc3ccc(-n4ccnc4)cc3)sc2c1 | 0 | 0 | 0 | 0
COc1cccc(N2C(=NC(=O)c3cccc([N+](=O)[O-])c3)SC3CS(=O)(=O)CC32)c1 (configuration not stated) | 0 | 0 | 0 | 0
O=C(O)c1cc2c3c(c1)C1CC=CC1C(c1ccc(Br)cc1)N3CC1CC=CC21 (configuration not stated) | 0 | 0 | 71.6 | 0
CCSCCOC(=O)C1=C(C)NC2=C(C(=O)CCC2)C1c1ccc(Br)cc1 (configuration not stated) | 0 | 0 | 0 | 2.0
CC1=Nc2cc(C(=O)NCCN(C)C)ccc2Sc2ccc(Cl)cc21 | 56 | 0 | 0 | 0
COc1ccc2sc3ccccc3c(=O)c2c1 | 0 | 0 | 0 | 0
SMILES | TEAD-YAP inh | GPR151 activ | MITF primary | FBW7 act
CCS(=O)(=O)c1ncc(Cl)c(C(=O)Nc2ccc(C)c(C)c2)n1 | 35.2 | 0 | 0 | 0
Cc1cc2c(cc1S(=O)(=O)C(C)CC(=O)NCc1ccc(Cl)cc1)OCC(=O)N2 (configuration not stated) | 0 | 0 | 0 | 0
O=C(Nc1c2c(nn1-c1ccc(F)cc1)CSC2)c1cc([N+](=O)[O-])ccc1Cl | 85.8 | 0 | 0 | 0
CC(C)N(CCC#N)S(=O)(=O)c1cccc2nsnc12 | 0 | 0 | 0 | 0
COc1cc(C(=O)Nc2ccccc2F)ccc1OCc1cccc(F)c1 | 0 | 0 | 0 | 0
Cc1cc(Nc2ccccc2C)nc(-n2nc(C)cc2C)n1 | 70.1 | 0 | 0 | 0

Source: PubChem BioAssay
